This is an account of results in the supplement of paper PMC6555819.

The test relates to VDR:RXRa (NR concentration 270 nM, RXRa partner concentration 90 nM). Nature of the test: PBM binding z-score (relative to random genomic background probes); higher = stronger binding; sequences stand for … in GC…GCGATTGACAGCGTAGAATGAAGG
On the procedure:
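Protein-binding microarray (Agilent 4x180K custom design, double-stranded 60-nt probes: 5' GC cap, 34-nt variable region, 24-nt constant primer region; full probe sequence given). Purified or IVT nuclear receptor:RXRα heterodimers (3:1 NR:RXRα, mostly 270:90 nM) or homodimers were incubated for 1 h in PBS with 2% milk and no ligand, then detected with Alexa488 antibodies. Fluorescence from o1-orientation probes (~5 replicates averaged) was converted to z-scores against 500 random hg19 background probes. Variable regions are seed direct-repeat (DR0–DR5) sites, all their single-nucleotide variants and half-site ablations.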
GATACAGGGTTAGCTAGAGGCCAGAGTATGGAAA showed a PBM binding z-score of 0.139.

The sequence ATCGAAAGGTCGTGAGGTGAGCATACAGAAAGGC gave a PBM binding z-score of 3.19.

In turn, TCTTGTAGACCAGCAGGTTAAGAAAGCTGGCCAA gave a PBM binding z-score of 0.209.

CGTCCAAGGTCATAGGAGGTCCGTGAAGACAGAT returned a PBM binding z-score of 4.88.

Sequence GCGACTGGGGCATCAGGAGGTTACCATAACTTAA had a PBM binding z-score of 0.558.

On to CGAACGAGGGCATGAGTTGAAAGCAAATGCCGAT, for which the PBM binding z-score is 1.25.

ATCTCTAGGTAAGACTCAGTCCAGTGAAGAACGC registered a PBM binding z-score of 0.327.

ACTATTAGTTGACACGAGGGCAACCGATAGGTTG showed a PBM binding z-score of 1.4.

Regarding AGAACGAGGGCACGCTGAGTTGATATCAGAGTAG, the PBM binding z-score turned out to be 2.02.

As for CGTCAAAGTGCAACTAAGGTAACGTAAAGCACGC, the PBM binding z-score was found to be 0.866.

In the case of ATATGTCGGTTAGCTGGGGTCATTCAGACTAGGC, the PBM binding z-score stood at 5.12.

Take CCACGGAGGACAACAGGAGGTCAGAGCTGCCAGA: the PBM binding z-score is 2.13.

Sequence TTACCAAGGTGAAAGGTCGTTGTTGCACGCCTTG returned a PBM binding z-score of 3.24.

CCGAGTGGGGCATAAGGTTACCATAAGCCAGCCC had a PBM binding z-score of 0.143.

Turning to TCTCGGACGACACGAAGGTCAGAGCTTTCCAGAG, the PBM binding z-score worked out at 1.2.

On to CCTAGTAGGCCAATCTGGGTCACTCAAGGCTTGA, for which the PBM binding z-score came to 0.875.

The sequence CCGACTGGAGCAAGGTTACCATAACGCACAGCCA displayed a PBM binding z-score of 0.139.

As for ATCGGAAGGTCGTGAGGTGAGTATACAGAAAGGC, the PBM binding z-score is 2.1.

CAAACTAGGTCACGAAAGGACAAAGTCGAATGAC returned a PBM binding z-score of 4.23.

Take TATACAGGGTCAAAGGCCAGAGTACGAATGTCGA: the PBM binding z-score is 4.8.

The sequence TGAATGAGGTTAAAGACCAGGGAACGTGGCGTCG had a PBM binding z-score of 1.09.

On to TCGAGGAGGTTACCAATGGGGCATTCAGCTTTCT, for which the PBM binding z-score stood at 1.13.

For TTTTGTAGATCAATAGAGGTTAAGAAAGTGCGCT, the PBM binding z-score turned out to be 2.09.

In the case of TATACAGGCTCAAAGGCCAGAGTACGAATGTCGA, the PBM binding z-score is -0.106.

CGAAATAGGTCAGAACAGGACAGTGAAGGATGAT came in with a PBM binding z-score of 1.71.

For CCTACTGGGCCATTCAGAGATCATTGATCATATG, the PBM binding z-score is -0.415.

Sequence TCTCGGCGGACACGAAGGTCAGAGCTTTCCAGAG yielded a PBM binding z-score of 0.658.

CGTCCAAGGTCATAGGAGGTCAGTGACGACAGAT: the PBM binding z-score worked out at 6.55.

As for ACTAGCAGGCCAAGTTTGGGTGACTCAAACAAAG, the PBM binding z-score is -0.388.

Sequence TATCGGAGGACACGAAGGTCAGAGCTTTCCAGAG came in with a PBM binding z-score of 2.32.

CCAGACAGGTGAGAAGGTATCTCAGCCTCGATTA yielded a PBM binding z-score of -0.224.

TCGAGTAGGTTAGGGGCATTTAGAATGGCGTCGA: the PBM binding z-score came out at 0.556.

Consider ATCTCTAGGGAACCAAGTTCAGTGAATGCCGAAC, for which the PBM binding z-score is 2.1.

On to CCGACTGGGGCAAGATTACCATAACGCACAGCCA, for which the PBM binding z-score is -0.621.

On to CCGACTGGGGCAGAAAGGTTACGATACCATCCGG, for which the PBM binding z-score was found to be 1.2.

In turn, CCAGACAGGTGAGAGGTAACTCAGTCTGGTACGC registered a PBM binding z-score of -0.0647.

In turn, TCTAGTTGGTCACGAAGGTCACACACGACGGGTA displayed a PBM binding z-score of 4.98.

The sequence TCATATAGGTAAATGCTATGTGAAAGTCCGATCT had a PBM binding z-score of 0.852.

AATACAGGTTCACTAGGCCAGAGTAGGTACGAAT registered a PBM binding z-score of 3.2.

Take GCGACTGTGGCAAAGCAGGTTACCATAAGGTTGG: the PBM binding z-score was -0.352.
